In PubChem BioAssay AID720629 (Broad Institute, 2013) one finds max activity and outcome data, which are given here for two molecules.

A short description of this assay: SNB-75 cell apoptosis via caspase 3/7 – caspase 3/7 luminescence, several timepoints, dry powder, mechanism study for HRAS target identification, late-stage follow-up (AID 720629). The note with it: max activity: measured here: caspase 3/7, timepoint 1, at 0.0003 µM, stronger effect = higher value unless noted.

Results filed as inconclusive are left out. The source made the active and inactive calls. The rule behind the calls is not given here.

With `C#CCCCC(=O)NCCOCCOCCOc1ccc(N(C(=O)CCl)C(C(=O)NCCc2ccccc2)c2cccs2)cc1Cl` (centres undefined), the max activity is -28.3% and the molecule was classed as inactive.

`CCC(=O)N(c1ccc(OC)c(Cl)c1)C(C(=O)NCCc1ccccc1)c1cccs1` (centres undefined): the max activity was -24.1% [measured here: caspase 3/7, timepoint 1, at 0.0001 µM, stronger effect = higher value] and the molecule was called inactive.
